The source of these data is PubChem BioAssay.

The nature of experiment [1]: hit retest on RPL19A-GFP reporter strain – cell-based, S. cerevisiae, flow cytometry, cherry picks, mother/daughter gates, confirmation (AID 2270;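 active = GFP response below 50% of the DMSO control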). Particulars: 3 h, at 10 µM, stronger effect = lower value, 100 = same GFP as DMSO wells.
Experiment [2] in a line: yeast TOR pathway reporter LAP4-GFP change – cell-based, cherry picks, flow cytometry, mother/daughter gates, confirmation (AID 2271;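 active = GFP response above 150% of the DMSO control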;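 note: ratio of sample to DMSO plate mean so 100% equals DMSO level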). To be noted: S. cerevisiae LAP4-GFP strain, 3 h, at 10 µM, stronger effect = higher value.
The nature of experiment [3]: TOR pathway CIT2 reporter hit retest – S. cerevisiae, GFP fusion, cherry picks, mother/daughter gates, confirmation (AID 2274;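 active = GFP response above 150% of the DMSO level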). To be noted: S. cerevisiae CIT2-GFP strain, flow cytometry, 3 h, at 10 µM, stronger effect = higher value.
The subject of experiment [4] is Botulinum neurotoxin type F light chain protease (Clostridium botulinum). The experiment is described as follows: Clostridium botulinum type F light chain protease inhibitors, microsphere substrate cleavage, validation (AID 588459). Particulars: multiplex microsphere protease substrate cleavage assay, flow cytometry; at 10 µM; stronger effect = higher value.
Experiment [5] addresses Botulinum neurotoxin type A (Clostridium botulinum) (UniProt P0DPI0). In words: BoNT/A light chain protease inhibitors, biochemical, multiplex microsphere flow cytometry, validation set (AID 588460). To be noted: at 10 µM, stronger effect = higher value.
The nature of experiment [6]: reduced mouse 2C T cell binding to pMHC/ICAM-1 vesicles – MLPCN validation set, flow cytometry, LFA-1/ICAM-1 modulator project, pilot screen (AID 2523;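 active = response below a set limit, under 55% cells CD8-positive and vesicle-bound, and CD8 cells' 90th-percentile brightness under 279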;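 for vesicle binding response: mean PE anti-B7-1 fluorescence of CD8+ cells relative to row control; 100% = QL9-loaded vesicles with DMSO vehicle in the same plate row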). Particulars: 2C mouse CD8+ T cells, at 7 µM, stronger effect = lower value; double positive events: measured here: CD8+/vesicle+ event percentage.
The target in experiment [7] is Integrin beta-1 (Homo sapiens) + Integrin alpha-4 (Homo sapiens) (UniProt P13612+P05556). The experiment is described as follows: alpha4beta1 integrin LIBS antibody binding reduction – U937 cells, HUTS-21 mAb, flow cytometry, validation set, VLA-4 allosteric modulator project, pilot screen (AID 2674;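 active = inhibition above 50%, about 3 SD of the validation set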;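 note: antibody binding induced by the VLA-4 ligand LDV present at three times its Kd; 0% = LDV ligand with antibody and no compound and 100% = antibody without LDV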). Particulars: HUTS-21 LIBS mAb binding, at 6.7 µM, stronger effect = higher value.

Experiment [8] is described as follows: calorie-restriction mimetic ROS inhibitors, yeast – validation compound set, pilot screen (AID 2706;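 active = superoxide response below 65% of plate, a cut near 3 SD across the whole screen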;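 note: yeast exposed to compound for one week at 30 degrees C before staining; 100% = mean of all compound wells on the same plate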). Particulars: S. cerevisiae aging, superoxide DHE fluorescence; at 10 µM; stronger effect = lower value.
In experiment [9] the target is Beta-adrenergic receptor kinase 1 (Homo sapiens) (UniProt P25098). In words: GRK2 binders displacing RNA aptamer, biochemical, validation, human GRK2, bead flow cytometry (AID 488806;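 active = aptamer binding inhibition above 30%, about 3 SD of noise from non-fluorescent compounds; inactive = inhibition at or below 30%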). Particulars: bead-bound GRK2, FAM-aptamer displacement, at 10 µM, stronger effect = higher value.
Beta-adrenergic receptor kinase 1 (Homo sapiens), sequence (P25098 whole entry, looked up): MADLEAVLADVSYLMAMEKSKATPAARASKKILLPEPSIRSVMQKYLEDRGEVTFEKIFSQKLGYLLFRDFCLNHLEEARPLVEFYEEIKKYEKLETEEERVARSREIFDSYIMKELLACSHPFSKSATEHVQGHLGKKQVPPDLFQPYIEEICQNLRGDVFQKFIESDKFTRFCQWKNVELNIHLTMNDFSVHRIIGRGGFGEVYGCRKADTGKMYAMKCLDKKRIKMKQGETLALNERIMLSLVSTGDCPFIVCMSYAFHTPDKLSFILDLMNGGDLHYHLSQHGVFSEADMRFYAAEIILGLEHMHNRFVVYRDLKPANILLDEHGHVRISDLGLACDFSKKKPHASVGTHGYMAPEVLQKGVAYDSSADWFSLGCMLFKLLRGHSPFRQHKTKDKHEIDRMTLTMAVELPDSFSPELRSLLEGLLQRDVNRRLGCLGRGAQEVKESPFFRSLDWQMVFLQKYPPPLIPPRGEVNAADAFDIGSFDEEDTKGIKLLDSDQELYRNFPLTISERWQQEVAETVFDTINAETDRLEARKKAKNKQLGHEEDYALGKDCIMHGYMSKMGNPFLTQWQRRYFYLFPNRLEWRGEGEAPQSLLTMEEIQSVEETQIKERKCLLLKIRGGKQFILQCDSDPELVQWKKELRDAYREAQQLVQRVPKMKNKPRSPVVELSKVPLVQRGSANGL
Experiment [10] concerns the target AP-2 complex subunit beta (Homo sapiens) (UniProt P63010). The experiment is described as follows: beta-arrestin/AP2 interaction blockers – biochemical, validation set, GST-AP2 beads, flow cytometry, pilot screen (AID 504541;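 active = inhibition above 54%, about 3 SD of non-fluorescent compounds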;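 note: AP2 carries R879A mutation and is captured from E. coli lysate; bead-bound FITC arrestin peptide fluorescence measuring arrestin peptide binding to AP2; 0% = DMSO wells and 100% = excess unlabeled arrestin peptide control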). Particulars: FITC arrestin peptide, at 10 µM, stronger effect = higher value.
Experiment [11] in a line: cytosolic pH regulators acting via V-ATPase – S. cerevisiae, pHLuorin, HTS validation (AID 504600; in the data active = response above about 15%;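 note: plate controls were DMSO for no effect and reference compound for full effect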). Particulars: V-ATPase proton transport, at 10 µM, stronger effect = higher value.
Experiment [12] has as its system anti-desmoglein-3 scFv antibody binding to human DSG3. The experiment is described as follows: blockers of pathogenic pemphigus antibody–desmoglein-3 binding – biochemical, validation compound set, bead-based, flow cytometry, pilot screen (AID 588368;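 active = binding below the plate cutoff, the plate median minus 3 SD, with a reading above zero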;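 note: signal is the median channel fluorescence of bead-bound GFP antibody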). To be noted: Protein G beads, DSG3-Fc, scFv-GFP binding, at 10 µM, stronger effect = lower value.
Experiment [13] has as its target Lethal factor (Bacillus anthracis) (UniProt P15917). The experiment is described as follows: Bacillus anthracis lethal factor inhibition, microsphere flow cytometry protease assay, validation at 10 µM (AID 588461). To be noted: multiplex microsphere protease cleavage assay, stronger effect = higher value.
The nature of experiment [14]: Nile Red efflux blockade in pump-expressing yeast – validation compound set, multiplex, phenotypic, pilot screen (AID 588506;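 active = efflux inhibition above 0.42, the validation set average plus 4 SD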;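 note: Nile Red retained in cells so higher fluorescence means more efflux inhibition; 0 = negative control wells and 1 = enniatin B 25 µM full block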). Particulars: S. cerevisiae pump-expressing triplex, Nile Red efflux flow cytometry; at 10 µM; stronger effect = higher value.
The target of experiment [15] is ATP-binding cassette sub-family B member 6 (Homo sapiens) (UniProt Q9NP58). In words: blockers of ABCB6-driven porphyrin uptake – K562-ABCB6 cells, flow cytometry, validation set, pilot screen (AID 588550;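 active = inhibition above the screen-wide mean plus 3 SD, about 51%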;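 note: 0% = DMSO wells and 100% = benzethonium chloride 70 µM positive control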). To be noted: K562-ABCB6 porphyrin accumulation, 1 h, at 10 µM, stronger effect = higher value.
ATP-binding cassette sub-family B member 6 (Homo sapiens), sequence (Q9NP58 whole entry, looked up): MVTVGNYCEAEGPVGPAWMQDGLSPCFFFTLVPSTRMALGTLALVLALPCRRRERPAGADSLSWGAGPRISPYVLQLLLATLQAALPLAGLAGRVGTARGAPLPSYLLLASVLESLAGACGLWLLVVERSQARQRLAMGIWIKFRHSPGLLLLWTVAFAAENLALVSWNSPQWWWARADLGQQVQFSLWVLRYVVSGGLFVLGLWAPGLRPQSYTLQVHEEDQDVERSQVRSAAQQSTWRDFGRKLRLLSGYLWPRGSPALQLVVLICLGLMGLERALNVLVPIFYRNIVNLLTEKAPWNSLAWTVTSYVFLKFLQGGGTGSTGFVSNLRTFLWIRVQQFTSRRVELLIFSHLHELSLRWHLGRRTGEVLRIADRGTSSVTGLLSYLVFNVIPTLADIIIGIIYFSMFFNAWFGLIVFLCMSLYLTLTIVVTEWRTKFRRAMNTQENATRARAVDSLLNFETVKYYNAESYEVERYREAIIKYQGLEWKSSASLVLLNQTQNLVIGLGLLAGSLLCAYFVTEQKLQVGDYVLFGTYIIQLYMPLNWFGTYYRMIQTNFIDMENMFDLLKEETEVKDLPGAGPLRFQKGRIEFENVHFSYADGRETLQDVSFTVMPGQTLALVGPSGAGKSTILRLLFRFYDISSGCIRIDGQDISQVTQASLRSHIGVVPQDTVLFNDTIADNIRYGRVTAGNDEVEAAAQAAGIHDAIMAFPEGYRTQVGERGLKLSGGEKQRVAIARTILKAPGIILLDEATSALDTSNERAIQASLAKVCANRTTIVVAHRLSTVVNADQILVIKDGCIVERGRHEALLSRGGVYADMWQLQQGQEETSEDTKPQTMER
The nature of experiment [16]: AML differentiation inducers, ER-HoxA9 marrow cells – cell-based, GFP/MAC1 double positive, flow cytometry, validation set, primary screen (AID 588685;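 active = differentiation response of at least 50%, scaled between solvent and reference control, from cells with both markers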;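 note: compound exposure lasts four days before antibody staining and flow analysis; 0% = DMSO wells and 100% = 5 µM fulvestrant positive control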). Particulars: stronger effect = higher value.
The mark [17] stands for this setting: measured here: daughter cell gate.
Setting [18] is: measured here: mother cell gate.

Molecules are shown by their SMILES. Calls of active or inactive are those of the source. Unless noted, the rule behind the calls is not given here.

Lethal factor (Bacillus anthracis), sequence (P15917 whole entry, looked up): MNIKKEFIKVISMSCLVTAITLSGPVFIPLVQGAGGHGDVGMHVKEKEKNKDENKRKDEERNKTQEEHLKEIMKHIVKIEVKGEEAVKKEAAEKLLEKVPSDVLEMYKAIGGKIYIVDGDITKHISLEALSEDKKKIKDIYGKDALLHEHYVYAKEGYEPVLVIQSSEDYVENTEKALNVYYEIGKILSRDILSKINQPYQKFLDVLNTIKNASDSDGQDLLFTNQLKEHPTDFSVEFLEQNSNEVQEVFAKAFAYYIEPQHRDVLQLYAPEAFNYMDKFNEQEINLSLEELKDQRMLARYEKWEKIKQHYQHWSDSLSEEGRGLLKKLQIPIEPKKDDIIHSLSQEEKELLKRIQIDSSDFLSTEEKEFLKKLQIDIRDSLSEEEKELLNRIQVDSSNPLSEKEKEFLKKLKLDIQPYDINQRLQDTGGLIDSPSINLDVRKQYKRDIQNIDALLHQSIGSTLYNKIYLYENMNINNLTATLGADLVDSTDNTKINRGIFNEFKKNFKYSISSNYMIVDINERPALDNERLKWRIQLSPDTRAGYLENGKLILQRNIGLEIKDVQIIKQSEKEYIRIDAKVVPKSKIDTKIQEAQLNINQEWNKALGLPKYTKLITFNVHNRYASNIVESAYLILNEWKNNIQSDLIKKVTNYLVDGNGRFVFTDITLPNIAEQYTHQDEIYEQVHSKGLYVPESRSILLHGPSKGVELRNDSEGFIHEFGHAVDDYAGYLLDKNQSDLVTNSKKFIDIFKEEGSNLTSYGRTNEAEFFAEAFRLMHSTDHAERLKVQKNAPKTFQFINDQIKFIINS
Botulinum neurotoxin type A (Clostridium botulinum), sequence (P0DPI0 whole entry, looked up): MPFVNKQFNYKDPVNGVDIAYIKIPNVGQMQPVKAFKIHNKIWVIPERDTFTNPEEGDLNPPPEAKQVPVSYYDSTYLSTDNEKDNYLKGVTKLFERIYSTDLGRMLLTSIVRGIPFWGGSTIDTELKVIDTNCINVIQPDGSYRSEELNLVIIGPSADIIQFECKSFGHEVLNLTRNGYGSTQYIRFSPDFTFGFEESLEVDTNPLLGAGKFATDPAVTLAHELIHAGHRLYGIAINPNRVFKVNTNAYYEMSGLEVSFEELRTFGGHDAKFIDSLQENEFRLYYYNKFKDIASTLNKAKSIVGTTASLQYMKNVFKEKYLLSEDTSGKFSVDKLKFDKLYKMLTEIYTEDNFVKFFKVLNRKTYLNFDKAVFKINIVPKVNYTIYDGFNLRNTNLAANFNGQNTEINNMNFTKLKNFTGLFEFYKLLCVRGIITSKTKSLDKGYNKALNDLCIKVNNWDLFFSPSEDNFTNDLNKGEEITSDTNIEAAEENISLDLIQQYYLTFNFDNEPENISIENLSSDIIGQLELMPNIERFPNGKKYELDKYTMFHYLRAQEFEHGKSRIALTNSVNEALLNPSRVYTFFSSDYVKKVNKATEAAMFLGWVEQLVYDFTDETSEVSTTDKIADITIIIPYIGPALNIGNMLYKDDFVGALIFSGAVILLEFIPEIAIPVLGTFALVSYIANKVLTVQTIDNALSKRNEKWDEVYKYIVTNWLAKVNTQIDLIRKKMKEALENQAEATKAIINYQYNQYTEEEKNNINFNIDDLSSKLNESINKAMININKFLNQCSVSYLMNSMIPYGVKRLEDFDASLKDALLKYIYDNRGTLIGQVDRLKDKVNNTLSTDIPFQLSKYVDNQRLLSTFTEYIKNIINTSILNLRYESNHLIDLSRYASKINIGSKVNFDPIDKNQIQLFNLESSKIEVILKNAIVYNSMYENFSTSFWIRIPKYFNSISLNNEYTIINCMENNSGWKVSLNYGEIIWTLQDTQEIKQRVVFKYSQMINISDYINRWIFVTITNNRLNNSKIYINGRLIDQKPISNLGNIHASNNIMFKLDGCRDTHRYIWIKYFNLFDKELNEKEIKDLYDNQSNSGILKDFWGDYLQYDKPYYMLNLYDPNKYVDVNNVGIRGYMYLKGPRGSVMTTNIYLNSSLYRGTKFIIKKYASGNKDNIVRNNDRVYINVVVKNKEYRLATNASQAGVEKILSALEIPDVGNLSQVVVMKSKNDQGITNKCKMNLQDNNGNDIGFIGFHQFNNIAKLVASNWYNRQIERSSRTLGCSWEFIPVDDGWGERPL
AP-2 complex subunit beta (Homo sapiens), sequence (P63010 whole entry, looked up, one chain of several): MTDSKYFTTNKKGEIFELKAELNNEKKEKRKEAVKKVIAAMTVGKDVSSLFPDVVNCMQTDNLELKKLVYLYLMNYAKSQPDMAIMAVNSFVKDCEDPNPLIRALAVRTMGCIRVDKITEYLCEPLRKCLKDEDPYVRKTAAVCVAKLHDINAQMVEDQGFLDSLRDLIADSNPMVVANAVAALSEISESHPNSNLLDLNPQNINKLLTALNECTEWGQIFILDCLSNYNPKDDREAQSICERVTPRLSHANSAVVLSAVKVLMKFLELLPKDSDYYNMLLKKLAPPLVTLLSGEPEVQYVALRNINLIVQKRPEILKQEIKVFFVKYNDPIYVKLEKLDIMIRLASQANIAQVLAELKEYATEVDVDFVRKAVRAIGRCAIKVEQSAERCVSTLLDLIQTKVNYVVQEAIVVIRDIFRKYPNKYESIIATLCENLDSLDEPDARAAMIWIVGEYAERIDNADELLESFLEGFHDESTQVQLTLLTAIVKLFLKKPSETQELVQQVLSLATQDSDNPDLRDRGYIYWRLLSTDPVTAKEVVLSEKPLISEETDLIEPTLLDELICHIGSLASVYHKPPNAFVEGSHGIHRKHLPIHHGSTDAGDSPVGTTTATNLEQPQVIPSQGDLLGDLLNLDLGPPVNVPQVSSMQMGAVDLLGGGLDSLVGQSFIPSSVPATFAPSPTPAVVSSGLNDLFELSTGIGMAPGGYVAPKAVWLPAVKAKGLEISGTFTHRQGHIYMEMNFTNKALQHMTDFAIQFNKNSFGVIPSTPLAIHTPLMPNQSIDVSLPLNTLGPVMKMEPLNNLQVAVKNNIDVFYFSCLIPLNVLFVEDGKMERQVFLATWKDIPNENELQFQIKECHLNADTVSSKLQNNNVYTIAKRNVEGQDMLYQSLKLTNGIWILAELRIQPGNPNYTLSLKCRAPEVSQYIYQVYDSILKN

`CCC(C)N1C(=O)/C(=C\c2cnc(N(C)C)nc2)C(=O)NC1=S` (stereo not drawn): the values for the GFP response vs DMSO in experiment [1], in [1] (setting [17]) and in [1] (setting [18]) were 104% (inactive), 98.4% and 93.8%, respectively. Moreover, in experiment [2], the GFP response relative to DMSO was 97.4% (inactive). Also, the GFP response, % of DMSO in [3] was 106% (inactive); in experiment [3] (setting [17]) it was 114%; in experiment [3] (setting [18]), 90.2%.
Turning to `Cn1c(=O)c2[nH]cnc2n(C)c1=O`, the figures for the inhibition in experiment [4] and in experiment [5] were 2.7% (inactive) and -2% (inactive), respectively.
For `c1cnc2c(c1)ccc1ncccc12`, the double positive events in experiment [6] was 64.8%. The vesicle binding response in [6] was 165% (inactive). The inhibition in experiment [7] is 0.59% (inactive); in experiment [10], -6.24% (inactive); in experiment [4], -4.1% (inactive); in [5] it was -0.7% (inactive); in experiment [13], -2.4% (inactive); in experiment [15], 4% (inactive). Further, the superoxide response (% of plate) in experiment [8] was 83.3% (inactive). The aptamer binding inhibition in experiment [9] is 8% (inactive). The response in [11] is 21.4% (active). The binding (% of control) in experiment [12] was 102% (inactive). Moreover, in [14], the efflux inhibition (fraction of control) was 0.08 (inactive). Moreover, the differentiation response in experiment [16] was -17.8% (inactive).
In experiment [6], `NCCc1ccc(O)cc1` yielded a double positive events of 60%. For the same compound, the vesicle binding response in experiment [6] was 185% (inactive). Moreover, the inhibition in experiment [7] was -2.82% (inactive); in [10], 5.64% (inactive); in experiment [4] it was 5.4% (inactive); in experiment [5], 0.3% (inactive); in experiment [13], -8.1% (inactive); in experiment [15] it was -2% (inactive). In addition, in experiment [8], the superoxide response (% of plate) was 94.8% (inactive). Further, the aptamer binding inhibition in experiment [9] was 2% (inactive). Moreover, the response in [11] was 5.09% (inactive). The binding (% of control) in [12] is 107% (inactive). For the same compound, in experiment [14], the efflux inhibition (fraction of control) is -0.09 (inactive). Moreover, the differentiation response in experiment [16] is -11.9% (inactive).
As for `CC1(C)OC(c2ccccc2)=C/C(=C/C=C2C(=O)NC(=S)NC2=O)O1`, the GFP response vs DMSO is 97.8% (inactive) in experiment [1], 99.3% in experiment [1] (setting [17]) and 98.5% in [1] (setting [18]). In addition, the figures for the GFP response relative to DMSO in [2] and in [2] (measured here: mother cell gate response) were 203% (active) and 160%, respectively. The values for the GFP response, % of DMSO in experiment [3], in experiment [3] (setting [17]) and in experiment [3] (setting [18]) were 119% (inactive), 121% and 117%, respectively.
Consider `C[C@]12CCC(=O)C=C1CC[C@@H]1[C@@H]2C(=O)C[C@]2(C)C(=O)CC[C@@H]12`, for which the double positive events in experiment [6] came out at 61%. The vesicle binding response in [6] was 259% (inactive). Further, the inhibition is 6.55% (inactive) in [7]; 0.49% (inactive) in experiment [10]; -1.7% (inactive) in experiment [4]; 1% (inactive) in experiment [5]; -4.7% (inactive) in experiment [13]; -30% (inactive) in [15]. Besides, in [8], the superoxide response (% of plate) was 76.3% (inactive). The aptamer binding inhibition in experiment [9] is 3% (inactive). In addition, the response in experiment [11] is -0.42% (inactive). Also, in [12], the binding (% of control) is 99.9% (inactive). Further, the efflux inhibition (fraction of control) in [14] was 0.12 (inactive). Besides, the differentiation response in experiment [16] was 5.85% (inactive).
As for `COc1ccc2c3c([nH]c2c1)C(C)=NCC3`, the double positive events in [6] was determined as 57.1%. For the same compound, the vesicle binding response in experiment [6] was 218% (inactive). Moreover, the inhibition in [7] was -16.1% (inactive); in experiment [10], 10.6% (inactive); in experiment [4] it was -22.6% (inactive); in experiment [5], -5.4% (inactive); in [13], -104% (inactive); in experiment [15] it was -229% (inactive). Moreover, the superoxide response (% of plate) in experiment [8] was 102% (inactive). The aptamer binding inhibition in [9] is -10% (inactive). For the same compound, the response in experiment [11] is -11.3% (inactive). Further, the binding (% of control) in [12] is 172% (inactive). Further, the efflux inhibition (fraction of control) in experiment [14] was -0.24 (inactive). The differentiation response in experiment [16] was 20.8% (inactive).
